About 8,600 (12%) of roughly 69,000 compounds showed an effect of 50% or more. The list comes from a sample in which strong results are over-represented; it also holds similar structures and randomly drawn compounds.
test system: Plasmodium berghei; experiment: Screen against P. berghei liver stage (PbLuc), transformed with Luciferase, at 10uM; type: functional, HepG2; details: tested at 10 uM

Structure (SMILES)	INHIBITION
C[C@H]1C[C@@H]2CCN(C(=O)c3cccn3C)C[C@H]2O1	25%
O=C(c1ccco1)N1C[C@H]2CCCN(Cc3cccs3)[C@H]2C1	37%
CN(Cc1cc(Cl)ccc1Cl)Cc1ncnn1C	15.9%
COCCn1ccc2cc(C(=O)NC3CCOC(C)(C)C3)ccc21 (centres undefined)	-16.5%
O=C(c1ccc[nH]1)N1CCc2ncc(Cn3cccn3)n2CC1	25.6%
CCN1CC2(CC1=O)CN(C(=O)c1ccsc1)CCN(C(=O)N(C)C)C2 (centres undefined)	56.1%
O=C(NC1CCN(C2CC2)CC1)c1cc(Cl)ccc1-n1cnnn1	62.8%
Cc1nn(C)c(C)c1C1CCCN1Cc1nc(-c2cccs2)no1 (centres undefined)	-2.53%
O=C(c1ccc(F)c(Br)c1)N1CCCN2CCCC2C1 (centres undefined)	59.4%
O=C(CCC1CCCC1)NCCn1nc(C2CCNC2)c2cccnc21 (centres undefined)	38.7%
CN(c1ccc(Cl)c(C(=O)NCCCN2CCOCC2)c1)S(C)(=O)=O	63.3%
Cc1cc2ccncc2n1CC1(O)CCN(C(=O)c2ccncc2)CC1	7.19%
O=C(c1cnc(-c2cnccn2)s1)N1CCCC1Cn1cccn1 (centres undefined)	-21.5%
CN(CCn1cncc1-c1cnc(N2CCOCC2)nc1)C1CCCC1	-11.05%
CC(C)CCC(=O)NCCc1ccn(-c2ccccc2)n1	5.7%
Cc1nc(C2CCCCN2C(=O)c2ccccc2)ncc1C(=O)N(C)C (centres undefined)	28.4%
CN(Cc1cn2c(n1)CN(CC1CCOC1)CC2)Cc1ccco1 (centres undefined)	53.2%
N[C@H]1CN(S(=O)(=O)c2cccnc2)C[C@@H]1C1CC1	1.98%
CC1COCCN1Cc1nc(-c2ccc(F)cc2)no1 (centres undefined)	-0.113%
O=C(c1cc(C2CC2)on1)N1CCCC(n2cncn2)C1 (centres undefined)	56.6%
NCC1CCC(C(NC(=O)c2ccccc2)c2ccccn2)CC1 (centres undefined)	48.8%
O=C(Nc1cnn(-c2ccccc2Cl)c1)NC1CCC(O)CC1 (centres undefined)	-66.7%
CCc1cnc(N2CCc3ncnc(N4CCN(C)CC4)c3CC2)nc1	36.2%

Structure (SMILES)	INHIBITION
O=C(COCc1nc(-c2ccncc2)no1)N1CCCC1	16.8%
N#Cc1ccccc1N1CCN(C(=O)NCC(=O)N2CCCC2)CC1	-9.1%
CCCn1nnnc1COc1cc(OC)ccc1C(N)=O	-15%
Cc1ccc(CN2CCc3onc(C(=O)N4CCCC4)c3C2)o1	23.6%
CCN(Cc1ccc2c(c1)OCO2)C(=O)NC(C)Cn1ccnc1 (centres undefined)	26.4%
O=C(NCc1sc2ccccc2c1Cl)c1cc2n(n1)CCNC2	25.1%
CCNc1ncc(C(=O)NC2CCc3ccccc3C2)cn1 (centres undefined)	80.9%
c1cnc(NCc2cncc3c2CCN(Cc2cccnc2)C3)nc1	12.4%
CCCN1C[C@H](NC(=O)c2cc(C)no2)[C@@H](c2ccc(OC)cc2)C1	35.2%
CCc1cnc(CCNC(C)CC(=O)Nc2cccc(C)c2C)s1 (centres undefined)	15.6%
CCn1c(NCc2ccccc2)nc2c(C)nn(C)c2c1=O	33.3%
c1cc2n(n1)CC(CNCc1ccc(OC3CCCC3)nc1)CN2 (centres undefined)	41.5%
CS(=O)(=O)N1CCC(Oc2ccc(C(=O)NC3CCCC3)cc2Cl)CC1	-14.5%
COCCN1C(=O)CCC12CCC(NCc1ccc(OC)cc1)CC2 (centres undefined)	15.3%
O=C(N[C@H]1CCCC[C@@H]1O)c1ccc(-c2nc3ccccc3[nH]2)cc1	14.5%
CS(=O)(=O)NCCCN1CCCC1c1ccccc1 (centres undefined)	9.25%
COCCN1CCc2c(c(COc3cccnc3)nn2C)C1	-4.08%
CN(C)C(=O)CN1C(=O)CCC12CCN(Cc1cccs1)CC2	9.97%
Cc1ccc2nc(CNCCCN3CCCC3=O)cc(O)c2c1	31.7%
COc1ccc2c(=O)n(CC3CC3)ccc2c1OC	6.28%
Cc1noc(CN(Cc2cccc(C#N)c2)Cc2ccco2)n1	-9.82%
CCN(CC)S(=O)(=O)N1CCCC(c2ccc(C(=O)O)cc2)C1 (centres undefined)	36.8%
O=C(c1cnccn1)N1C[C@@H]2CCN(c3cnccn3)C[C@@H]2C1	35.8%

Structure (SMILES)	INHIBITION
Cc1cccc(CS(=O)(=O)c2nnc([C@@H](N)Cc3ccccc3)o2)c1	23.1%
O=C1CO[C@@H]2CN(S(=O)(=O)c3ccccc3F)C[C@H]2N1	44.4%
COCc1cnc2n1CCN(C(=O)c1cc3ccccc3o1)C2C (centres undefined)	62%
CS(=O)(=O)N1CCC(C(=O)NC(Cc2ccsc2)c2ccccn2)CC1 (centres undefined)	40.9%
O=C(NC1(c2nnn(CCO)n2)CCCC1)c1ccccc1	-16.2%
Cc1cccc(Nc2cccc(C3CCCN(Cc4ncc[nH]4)C3)n2)n1 (centres undefined)	64.1%
Cc1cccnc1NC(=O)c1ccc(-n2ncc(C#N)c2N)cc1	25.6%
COc1ncc(C2(O)CCN(Cc3cc(F)ccc3F)CC2)c(OC)n1	24.8%
Cn1cc(C2CCCN2C(=O)COCCc2ccccc2)cn1 (centres undefined)	-32%
CC(C)c1noc(CN2CCC(c3nc4cc(Cl)ccc4o3)CC2)n1	67.9%
CCc1ccc(CN2CCN(c3ccc(Cl)nn3)CC2)nc1	-7.94%
O=S(=O)(N1CCCC1)N1C[C@@H](c2cccc(F)c2)[C@@H]2NCCCCC[C@H]21	43.6%
O=C(N[C@@H]1CN(Cc2cccc(F)c2)C[C@H]1O)c1cscn1	47.1%
CCCOc1ccc(C(=O)Oc2cc(=O)n3cccc(C)c3n2)cc1	0.207%
CCC[C@@H]1CN(Cc2ccc(C(F)(F)F)nc2)C[C@H]1C(=O)O	37.2%
CCc1cc(NCc2ccc(-n3cncn3)c(C)c2)n(C)n1	79.5%
CC(C)c1n[nH]c(C2CN(C(=O)COc3ccc(F)cc3)CCO2)n1 (centres undefined)	8.41%
CC1(C)CNC(=O)c2nc(CCN3CCC(C(N)=O)CC3)[nH]c2C1	8.38%
Cn1ccnc1-c1ccc(NC[C@H]2CCc3ccccc3O2)nn1	60%
Oc1nc(N2CCCC2)nc2c1CCN(Cc1cccnc1)CC2	24.8%
O=C(NCCc1ccccc1)N1CC[C@@H]2CNS(=O)(=O)[C@@H]2CC1	23.1%
Cc1nc2c(c(=O)[nH]1)CCN(C(=O)c1[nH]nc3c1CC(C)CC3)C2 (centres undefined)	15.2%
COCC(=O)Nc1cc(Br)cnc1OCC(F)(F)F	26%
